High-throughput results as filed in PubChem.
AmpC detergent: AmpC beta-lactamase inhibition with detergent present; P00811; hit rate 0.041% among 370,000; AmpC hydrolysis of nitrocefin, absorbance 480 nm, 0.01% Triton; Potency, µM (doses to about 114 µM), without a hit: at the top dose activity change, negative = inhibition, hits mostly inhibitors;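 also: 0% = no-compound wells and -100% = no-enzyme wells; nearly all actives have a fitted effect of over 25% in size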
Target sequence (P00811 whole entry, looked up): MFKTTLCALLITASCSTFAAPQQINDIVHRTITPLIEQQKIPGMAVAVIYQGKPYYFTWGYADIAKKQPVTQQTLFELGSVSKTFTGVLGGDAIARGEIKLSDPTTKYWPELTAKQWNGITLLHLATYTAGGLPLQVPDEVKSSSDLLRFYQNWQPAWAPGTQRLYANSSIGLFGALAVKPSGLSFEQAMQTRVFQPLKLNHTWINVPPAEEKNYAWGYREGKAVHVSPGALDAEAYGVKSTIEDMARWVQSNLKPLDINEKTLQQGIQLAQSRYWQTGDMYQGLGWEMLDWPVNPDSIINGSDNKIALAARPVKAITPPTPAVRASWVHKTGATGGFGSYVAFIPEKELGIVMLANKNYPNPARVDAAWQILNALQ
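AmpC (5.3 nM in the dispensed reagent) in 20 mM phosphate pH 7.0 with 0.01% (detergent screen) or 0.0001% Triton X-100 was preincubated with compounds for 15 min at room temperature. Nitrocefin was then added from an 800 uM solution, and hydrolysis was followed at 480 nm.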
Pf growth 96h: P. falciparum growth inhibition at 96 hours; AID 504834; hit rate 6.9% among 320,000; P. falciparum luciferase reporter growth, 96 h; Potency, µM (highest dose often 28.7 µM), inactives show at the top dose activity change, negative = inhibition, usual class: inhibitors; also: % is scaled to controls: 0 for no effect and ±100 for the full control effect
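Two-generation exposure (96 h) targets delayed-death phenotype. Reporter parasites carrying integrated firefly luciferase, in red cells at 2% hematocrit and 0.05% parasitemia final, kept at 37 C, 5% CO2; luminescence loss indicates inhibition.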
SARS PLpro yeast: SARS-CoV PLP inhibition in yeast; S. cerevisiae expressing SARS-CoV PLpro, growth rescue; Potency, µM (highest dose often 32.9 µM), without a hit: top-dose activity, positive = growth rescue, hits mostly activators; hit rate 0.19% among 330,000; calls by dose curve; also: 0% is about no effect; nearly all actives have a fitted effect of over 55% in size
AmpC inh no detg: blocks E. coli AmpC beta-lactamase in detergent-free assay; hit rate 0.52% among 330,000; AmpC nitrocefin hydrolysis, absorbance 480 nm, 0.0001% Triton; Potency, µM (top dose mostly 57.1 µM), inactives show top-dose activity change, negative = inhibition, most hits filed as inhibitors; P00811;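 also: plate controls were no compound for no effect and no enzyme for full effect; nearly all actives have a fitted effect of over 20% in size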
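AmpC (5.3 nM in the dispensed reagent) in 20 mM phosphate pH 7.0 with 0.01% (detergent screen) or 0.0001% Triton X-100 was preincubated with compounds for 15 min at room temperature. Nitrocefin was then added from an 800 uM solution, and hydrolysis was followed at 480 nm.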
Sm TGR block: S. mansoni TGR enzyme inhibition; hit rate 3% among 360,000; purified TGR, DTNB reduction, TNB absorbance 405 nm; Q962Y6; Potency, µM (highest dose often 114 µM), for inactives: at the top dose activity change, negative = inhibition, hits mostly inhibitors; also: % is scaled to controls: 0 for no effect and ±100 for the full control effect; nearly all actives have a fitted effect of over 60% in size
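Kinetic colorimetric format: TGR-catalysed, NADPH-driven DTNB reduction monitored via TNB absorbance. Enzyme dispensed at 20 nM; compound exposure 15 min at room temperature before reaction start.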
Pf growth 48h: P. falciparum growth inhibition at 48 hours (one generation) | P. falciparum luciferase growth in erythrocytes, 48 h | Potency, µM (series often up to 28.7 µM), for inactives: top-dose activity change, negative = inhibition, most hits filed as inhibitors | hit rate 5.9% among 310,000 | AID 504832; also: % is scaled to controls: 0 for no effect and ±100 for the full control effect
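Parasite viability was followed by luminescence of a genomically integrated firefly luciferase. Cultures held 0.1% parasitemia at 2% hematocrit (final), incubated under 5% CO2 at 37 C.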
* hit, by the source's call; ? = inconclusive; nt = no result shown; [ ] = remark or other dose. In the library only some 12% were active in any assay of this set; here they are far more common. Unless noted, calls follow the shape of the dose curve; as a rule, active = well fitted curve in the direction sought with a large enough effect; inconclusive = small, poorly fitted or top-dose-only effect, or another doubt; inactive = no such curve, though single readings can be large; an effect the other way counts as inactive or inconclusive. Potency is read from the fitted curve at half-maximal effect.

SMILES	AmpC detergent	Pf growth 96h	SARS PLpro yeast	AmpC inh no detg	Sm TGR block	Pf growth 48h
COc1cc2c(cc1OC)C(COc1cc(C)cc(C)c1)N(C(C)=O)CC2 (configuration not stated)	6%	-3%	5%	133%	6%	?
Cc1cccc(-c2nc3scc(CCNS(=O)(=O)c4ccc5c(c4)OCCO5)n3n2)c1	1%	nt	nt	nt	4%	nt
COc1ccc(S(=O)(=O)Nc2cc(C(=O)NCCC(C)C)ccc2N2CCOCC2)cc1	-6%	?	-1%	93%	-36%	8.3µM*
COc1cc2c(cc1O)CCN(C(=O)CSc1nncn1C)[C@@H]2C	6%	24%	-5%	-5%	-15%	44%
CC1CCCN(Cc2c(C(=O)N3CCc4ccccc4C3)nc3ccc(Cl)cn23)C1 (configuration not stated)	-1%	-1%	-1%	29%	-19%	?
CN1C(=O)/C(=N\OC(=O)c2ccccc2Cl)c2ccccc21	?	-21%	-1%	-46%	?	14%
O=C(N/N=C/c1c[nH]c2ccccc12)C1COc2ccccc2O1 (configuration not stated)	1%	10µM*	-17%	-29%	-8%	-4%
COC(=O)c1cc(NC(=O)CC2SC(=Nc3ccccc3)N(CCc3c[nH]c4ccccc34)C2=O)cc(C(=O)OC)c1 (configuration not stated)	1%	1.7µM*	-1%	-3%	-3%	13µM*
CCn1c(Sc2nc(C)nc3scc(-c4cccs4)c23)n[nH]c1=O	-11%	7.4µM*	-25%	5%	0%	?
CCOC(=O)N(NC(=O)C(O)(CC(C)C)CC(C)C)c1ccccc1	-5%	18%	?	13%	-2%	-11%
CCOC(=O)C1=C(O)/C(=C/c2ccccn2)SC1=Nc1ccc(Cl)cc1	?	15%	-15%	55%	-1%	9.3µM*
O=C(O)/C=C/c1cn(Cc2ccccc2Cl)nc1-c1ccccc1	9%	-11%	0%	-25%	13%	9%
C#Cc1ccc([C@@H]2C=C(C(=O)N3CCOCC3)O[C@H](OCCCCO)C2)cc1	-1%	?	-1%	75%	?	?
CSCCC(NC(=O)c1cccc([N+](=O)[O-])c1)c1nc2ccccc2[nH]1 (configuration not stated)	-3%	?	-8%	20µM*	-6%	?
Cc1cc(C)nc(S/C=C/C(=O)c2ccc(F)cc2)n1	-2%	-19%	0%	-8%	0.71µM*	?
COc1ccc(CNC(=O)C(C)NS(=O)(=O)c2ccc(C)cc2)cc1 (configuration not stated)	7%	2%	1%	2%	15%	13%
O=C(NCCS(=O)(=O)N1CCN(c2ccc(F)cc2)CC1)C12CC3CC(CC(C3)C1)C2	-14%	-9%	nt	76%	-24%	12µM*
CCOc1ccc(S(=O)(=O)NN2Cc3ccccc3C2=N)cc1	-11%	-4%	2%	-11%	11%	-10%
Cc1ccc2cc(C(c3nnnn3C3CCCC3)N(Cc3cccnc3)Cc3ccco3)c(=O)[nH]c2c1 (configuration not stated)	-4%	-22%	2%	-5%	?	13µM*
CCCCCC(=O)Nc1nc(C)c(-c2csc(Nc3ccc(Cl)cc3)n2)s1	-2%	?	1%	-32%	6%	15µM*
Cc1nc(Nc2nc(CSc3nc4ccccc4[nH]3)cc(=O)[nH]2)nc2ccccc12	0%	9.3µM*	2%	42%	-4%	?
COc1ccc(OC)c(C2C3CN(C(C)C)CC=C3C(C#N)=C(N)C2(C#N)C#N)c1 (configuration not stated)	-12%	?	5%	5%	?	?
CC(C)Cn1c(C(C)C)nc([N+](=O)[O-])c1S(=O)(=O)c1ccc(F)cc1	3%	?	0%	14%	1.8µM*	10µM*
Cn1c(=O)c(NCCc2ccccc2)c2c3c(cccc31)C(=O)c1ccccc1-2	-2%	9.3µM*	-11%	?	-9%	nt
O=C1OC(c2ccccc2)=C/C1=C\N1CCOCC1	0%	17%	-5%	-28%	20µM*	95%
SMILES	AmpC detergent	Pf growth 96h	SARS PLpro yeast	AmpC inh no detg	Sm TGR block	Pf growth 48h
O=C(C1CCCN(c2ncnc3c2nc2n3CCCCC2)C1)N1CCN(c2ccc(Cl)cc2)CC1 (configuration not stated)	2%	-15%	-12%	170%	5%	12µM*
O=C(/C=C/c1ccc(N2CCCCC2)c([N+](=O)[O-])c1)c1ccc(O)cc1	1%	?	-1%	-52%	4%	?
Cc1ccccc1C(=O)Nc1nc2nc(C)c(C)c(=O)n2[nH]1	7%	nt	nt	nt	1%	nt
COc1ccc(C(=O)/C(=C\c2sccc2C)c2nc3ccccc3o2)cc1	-10%	3.3µM*	23%	-24%	-15%	?
O=C(NC12CC3CC(CC(C3)C1)C2)c1ccccc1O	3%	nt	-7%	-24%	4%	7.4µM*
Clc1ccc2c(c1)C(c1cccs1)=NNC(c1cccnc1)=N2	4%	1.7µM*	5%	-11%	-1%	-7%
COc1ccc(C(=O)Nc2cc(OC)c(Cl)cc2OC)cc1	3%	5.2µM*	-2%	-6%	7%	10%
C/C(=N\NC(=O)c1nnn(-c2nonc2N)c1CN(C)c1ccccc1)c1ccccn1	2%	5.2µM*	11%	14%	7%	13µM*
Cc1ccc(-c2cc(C(=O)N3CCOCC3)c3ccccc3n2)o1	nt	nt	-10%	-2%	nt	nt
CCCCC1=C(C(=O)OCC)C(C(=O)OCC)Oc2ccccc21 (configuration not stated)	nt	nt	-16%	1%	nt	nt
COc1ccc(NC(=O)c2cccc3ccccc23)cc1	-18%	?	-7%	-30%	89µM*	85%
COc1ccccc1N1CCN(Cc2ccc(Br)cc2)CC1	-13%	58%	-9%	23%	35µM*	13%
CCCC(CCC)c1nc2ccncc2[nH]1	-1%	2%	1%	-7%	1%	-16%
Cc1ccc(C(=O)N(CC(=O)NC2CCCC2)c2cccc(F)c2)s1	?	12%	0%	-6%	-13%	10%
CCOC(=O)COc1ccccc1/C=C\[N+](=O)[O-]	?	107%	-108%	-9%	11µM*	15µM*
